Compound activity as filed in PubChem BioAssay.
Compounds with a hit are over-represented: about 4% of the library has one in this group of screens.
ERAP1 inh: inhibitors of human ERAP1 aminopeptidase; Q9NZ08; recombinant ERAP1, Leu-AMC fluorescence, 60 min; inhibition, % at 10.7 µM; 340,000 compounds, 0.15% hits;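 active = mean replicate inhibition of at least 30%, or all replicates individually reaching that 30% level; inactive = mean below 30% and not every replicate reaching it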
RAD52 anneal inh: RAD52 (human) annealing inhibition; 360,000 compounds, 0.46% hits; AID 651710; inhibition, % at 18.7 µM; recombinant RAD52 DNA annealing, FRET fluorescence; P43351;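 active = every replicate showing at least 50% inhibition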
DENV2 CPE rescue: inhibitors of DENV2 cytopathic effect. DENV2-infected cells, cytopathic effect rescue, plate reader. CPE inhibition, % at 9.99 µM. 350,000 compounds, 1.7% hits; in the data active = CPE inhibition above about 20%, passing the limit was not always enough; tested in BHK-21 cells
FGF22 binding: binders of recombinant human FGF22 by thermal shift. AID 651658. activity (Tm shift, normalised), % at 9.99 µM. 340,000 compounds, 1.5% hits. SYPRO orange fluorescence; percent of sucrose octasulfate shift, DMSO zero. Q9HCT0;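 active = mean Tm shift, scaled 0 neutral to 100 positive control, at about 1.3% or above, every replicate too, limit read from the data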
MLL AF4-AF9 inh: inhibitors of human MLL-AF4/AF9 interaction; P42568; AlphaScreen, biotin-AF4 peptide binding to FLAG-AF9; inhibition, % at 10 µM; 350,000 compounds, 0.47% hits; AID 651704;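 active = every replicate reaching a set inhibition limit, whatever the replicate mean, cut at about 25% in these data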
Hits are given with their value; i = inactive; nt = not tested or not shown.

SMILES	ERAP1 inh	RAD52 anneal inh	DENV2 CPE rescue	FGF22 binding	MLL AF4-AF9 inh
COc1ccc2c3c(n(C)c2c1)[C@@H](CO)N(C(=O)C1CCCCC1)CC31CCN(C(=O)CN(C)C)CC1	i	i	i	i	i
CO[C@@H]1CN(C)C(=O)c2ccc(NC(=O)CC(F)(F)F)cc2OC[C@H](C)N(C(=O)C2CC2)C[C@@H]1C	i	i	i	i	i
N#C[C@H]1N[C@H](CO)[C@@H]1c1ccc(C#CC2CCCC2)cc1	i	i	i	i	i
CN(C)CC(=O)N1CC[C@@H]2[C@@H](CO)N(C)c3ccc(Br)cc3[C@@H]21	nt	nt	i	i	nt
CCC(=O)Nc1ccc2c(c1)C(=O)N(C)C[C@@H](OC)[C@@H](C)CN(CC1CC1)[C@H](C)CO2	i	i	i	i	i
C[C@@H]1CN([C@@H](C)CO)C(=O)c2cccc(NC(=O)c3ccncc3)c2O[C@H]1CN(C)C(=O)Nc1ccc(F)cc1	i	i	i	i	i
CN(C)C(=O)C[C@@H]1C[C@H]2c3cc(NC(=O)CC4CC4)ccc3O[C@H]2[C@H](CO)O1	i	i	i	i	i
Cn1c(N)c(C(=O)N2CCN(c3ccccc3)CC2)c(=O)n(C)c1=O	i	i	36.8	i	i
CCOc1ccccc1OCC(=O)NCCc1ccc(S(N)(=O)=O)cc1	i	i	i	43.4	i
CN1CCc2cccc3c2[C@@H]1Cc1ccc(O)c(O)c1-3	nt	nt	nt	nt	25.8
COc1cc(CN(C)CC2CCCN(CCc3ccccc3F)C2)cc(Cl)c1OC (centres undefined)	i	i	i	i	i
Cc1cc(Br)c(OCc2ccc(C(=O)N/N=C3\CC(=O)CC(C)(C)C3)cc2)c(Br)c1	i	i	76	i	i
CC1CCCCN1C(=O)COC(=O)Cc1c[nH]c2ccccc12 (centres undefined)	i	i	i	43.1	i
O=C(CCCN1C(=O)/C(=C\c2cccs2)SC1=S)Nc1cccnc1	i	i	30	i	i
O=C(CN(Cc1ccccc1)S(=O)(=O)c1ccc(Br)cc1)N/N=C/c1ccccc1C(=O)O	i	i	i	i	i
CCN(C[C@H]1[C@H](c2ccc(-c3ccccc3)cc2)[C@H](CO)N1C(C)=O)C(C)=O	i	i	i	i	i
C[C@@H]1CCCCO[C@H](CN(C)S(=O)(=O)c2cccs2)[C@@H](C)CN([C@H](C)CO)C(=O)c2cc(NC(=O)c3ccccc3)ccc2O1	nt	nt	i	i	nt
C[C@@H]1CN([C@@H](C)CO)C(=O)c2cc(NC(=O)CCCCCC(=O)Nc3ccccc3N)ccc2O[C@H]1CN(C)C(=O)Nc1ccc2c(c1)OCO2	i	i	i	i	i
C[C@H]1CN([C@@H](C)CO)C(=O)c2cc(NC(=O)Cc3ccccc3)ccc2O[C@H]1CN(C)CC1CCCCC1	i	i	i	i	i
COc1ccc(NC(=O)N2CCC3(CC2)CN(C(=O)CN2CCOCC2)[C@@H](CO)c2[nH]c4cc(OC)ccc4c23)cc1	i	i	25	i	i
CC(=O)c1c(C)[nH]c(C(=O)Nc2ccc(F)cc2F)c1C	i	i	i	i	i
CN(C)C(=O)c1cccc(-c2ccccc2[C@@H]2[C@@H](C#N)N(C(=O)C3CC3)[C@@H]2CO)c1	i	i	46	i	i
O=C(Nc1ccccc1F)N1CC(=O)N2[C@H](CO)[C@H](c3ccc(C#Cc4ccc(F)cc4)cc3)[C@@H]2C1	i	i	27	nt	i
O=C(O)c1ccc(NS(=O)(=O)c2ccc(C(=O)Nc3ccccc3)cc2)cc1	i	i	i	i	i
COC(=O)[C@@]1(Cc2ccccc2)[C@H]2C(=O)N(C)C(=O)[C@H]2[C@H]2CN=C(SCc3ccc(Cl)cc3)N21	i	i	i	43.0	i
SMILES	ERAP1 inh	RAD52 anneal inh	DENV2 CPE rescue	FGF22 binding	MLL AF4-AF9 inh
CC1(C(=O)Nc2ccc3c(c2)OCCO3)CCC(=O)N1CCOc1ccccc1 (centres undefined)	i	i	i	i	i
COc1cccc(-c2ccc([C@H]3[C@@H](CO)N4CCCCN(Cc5cncnc5)C[C@H]34)cc2)c1	i	i	38.3	i	i
CC(C)NC(=O)Nc1ccc2c(c1)C(=O)N([C@H](C)CO)C[C@H](C)[C@H](CN(C)Cc1ccc(-c3ccccc3)cc1)O2	i	i	i	i	i
O=[N+]([O-])c1c(Nc2ccc(O)cc2)cc(Cl)c2nonc12	42.2	i	i	i	i
O=C(C[C@H]1C[C@H]2c3cc(NC(=O)NC4CCCCC4)ccc3O[C@H]2[C@H](CO)O1)NCC(F)(F)F	i	i	49	i	i
COc1cc(/C=C2/SC(=O)N(CC(=O)N3CCCC3)C2=O)ccc1Oc1ccc([N+](=O)[O-])cn1	i	i	i	i	i
Cc1ccc(NC(=S)NC(=O)C2CCC2)cc1C	i	i	69	i	i
CO[C@@H]1CN(C)C(=O)c2ccc(NC(=O)CC(F)(F)F)cc2OC[C@@H](C)N(C(=O)C2CC2)C[C@@H]1C	i	i	i	i	i
C[C@@H]1CN([C@@H](C)CO)C(=O)c2cc(NC(=O)Nc3ccc(F)cc3)ccc2O[C@@H](C)CCCCO[C@H]1CN(C)C(=O)c1ccccc1	i	i	i	i	i
COc1cccc(-c2ccc([C@H]3[C@@H](CO)N4C(=O)CN(C(=O)C5CCOCC5)C[C@@H]34)cc2)c1	i	i	32.9	nt	i
C[C@@H]1CN([C@@H](C)CO)C(=O)c2cccc(NS(=O)(=O)c3cn(C)cn3)c2O[C@H]1CN(C)Cc1ccncc1	i	i	i	i	i
COc1ccc2c3c(n(C)c2c1)[C@@H](CO)N(C(=O)Nc1ccc(F)cc1)CC31CCN(C)CC1	i	i	i	i	i
C[C@@H]1CN([C@H](C)CO)C(=O)c2cc(NS(=O)(=O)c3ccc(Cl)cc3)ccc2O[C@@H](C)CCCCO[C@@H]1CN(C)CC1CCCCC1	nt	nt	i	i	nt
Cc1c(C)n(Cc2ccccc2)c2ccc(C(=O)OCCCN(C)C)cc12	i	i	i	i	i
Cc1nc2cc(NS(=O)(=O)c3cccc(F)c3)ccc2s1	i	i	i	44.1	i
Cc1ccccc1S(=O)(=O)N1CC[C@@H]2[C@@H](CO)Nc3ccc(-c4ccc(C#N)cc4)cc3[C@@H]21	i	i	i	i	i
O=C(C(=O)N1CCOCC1)c1c[nH]c2ccccc12	i	i	i	43.2	i
CN(C)C(=O)C[C@@H]1CC[C@@H]2[C@H](COc3ccc(NC(=O)c4ccc(F)c(F)c4)cc3C(=O)N2C)O1	i	i	i	i	i
COc1ccccc1-c1noc2c1C(=O)N(Cc1cn(Cc3ccccc3)nn1)CC2	i	i	55.8	i	i
O=C(c1ccncc1)N1CCCC(N2CCN(c3cccc(C(F)(F)F)c3)CC2)C1 (centres undefined)	i	i	20.9	i	i
CCCN(C)C1CN(Cc2cn(Cc3ccc(C)cc3)nn2)S(=O)(=O)C1 (centres undefined)	i	i	25.2	i	i
O=C(c1ccccc1)N1CC2(C1)[C@H](c1ccccc1)[C@@H](CO)N2Cc1ccccn1	i	i	i	i	i
